Experimental data from the supplement of paper PMC3334620.
The full ranking holds about 33,000 sequences; the median of “E-score (-0.5 to 0.5)” is about -0.0059, and the highest 2% start at about 0.26. Many of the other results were omitted from the sample, so the highest values are more common in it than they were.

Each sequence was assayed against T1, Cin5 (UniProt P40917) (assay: PBM E-score (8-mer binding enrichment) (E-score (-0.5 to 0.5)); higher = stronger / more preferred TF binding). Settings: protein concentration: 100 nM; construct: GST-full length.
T1 sequence: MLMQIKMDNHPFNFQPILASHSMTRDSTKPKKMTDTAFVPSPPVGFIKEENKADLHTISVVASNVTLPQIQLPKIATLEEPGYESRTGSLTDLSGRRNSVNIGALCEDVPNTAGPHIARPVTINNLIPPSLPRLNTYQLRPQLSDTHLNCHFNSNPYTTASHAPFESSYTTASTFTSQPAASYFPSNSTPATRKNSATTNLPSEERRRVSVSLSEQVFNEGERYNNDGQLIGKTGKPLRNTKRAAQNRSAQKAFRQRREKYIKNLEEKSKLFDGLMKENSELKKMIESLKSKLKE
Summary of the method: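 The E-score, a modified Wilcoxon-Mann-Whitney statistic, was computed by the Universal PBM Analysis Suite for every ungapped eight-base word pooled with its reverse complement. Scans behind it were normalised with masliner after bound GST-tagged yeast transcription factors were detected with fluorescent anti-GST. The proteins, at about 100-200 nM, had been applied to universal all-10-mer Agilent arrays made double-stranded by primer extension.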

| Sequence | PBM E-score |
| --- | --- |
| CCTGAAAA | -0.101 |
| ATAATATA | 0.345 |
| AAGATATG | 0.268 |
| CAAAGTCA | 0.107 |
| ACATAATG | 0.204 |
| AATCGCTA | -0.0414 |
| AACATTAC | 0.148 |
| GATGGTAC | 0.0499 |
| ACAGCGAA | -0.00314 |
| AACTCCCT | -0.142 |
| CAGTATCA | 0.0369 |
| ATTATATA | 0.333 |
| AGGGTGCA | -0.148 |
| AGCTTATG | 0.296 |
| AAATCCAT | 0.312 |
| GTAAATTA | 0.192 |
| AGATTGAA | 0.0552 |
| GATATTCC | 0.0678 |
| CAATATCA | 0.108 |
| AATATTGA | 0.172 |
| CACATAAA | 0.183 |
| GAACGTTA | -0.104 |
| ATATGATG | 0.158 |
| AGCTTACT | 0.201 |

| Sequence | PBM E-score |
| --- | --- |
| CTCGACGC | 0.0204 |
| ATTATACG | 0.257 |
| GTGCAAGA | 0.0774 |
| GGCGCGGA | -0.189 |
| CTCGCTTA | 0.346 |
| CAACATAC | 0.125 |
| CCGTGTAC | 0.102 |
| CAGGCAAA | -0.00195 |
| CCTTACGA | -0.114 |
| AATATTAT | 0.343 |
| AGAAGATA | 0.188 |
| ATACAAAT | 0.22 |
| CATGCTTC | 0.0417 |
| CATCGATG | 0.0124 |
| CTTACCAC | 0.0364 |
| CTCGCAAA | -0.0438 |
| GTGACTAA | 0.123 |
| GGGTTGAA | -0.0789 |
| ATTAGATA | 0.301 |
| TGGCCTAA | -0.0968 |
| ATGTATTG | 0.304 |
| CGTGCTTA | 0.273 |
| AACTGGGA | -0.0428 |
| TACTAATA | 0.193 |

| Sequence | PBM E-score |
| --- | --- |
| AATAAATA | 0.293 |
| ACCCACCC | 0.323 |
| ATTTCCCC | 0.0813 |
| CACGTAAA | -0.0217 |
| GGACACCC | -0.226 |
| GAGTGCGA | -0.11 |
| ACGAAGAG | -0.0165 |
| GACTCTCC | -0.189 |
| GTTACCAA | 0.0591 |
| GAACAAAC | 0.226 |
| TAAGCGAA | 0.275 |
| CAATCCCC | 0.0168 |
| ATAGATAC | 0.224 |
| ACTAATCA | 0.264 |
| GTGTTGTA | 0.0125 |
| TAGTAAAA | 0.137 |
| ATACCTAC | 0.046 |
| AGATATGC | 0.0698 |
| CCACAGAC | -0.0305 |
| CCTGCAGG | -0.134 |
| CTGACGTA | 0.278 |
| ATGACGCA | 0.195 |
| ATGTAATG | 0.193 |
| AAAAACCA | 0.0166 |

| Sequence | PBM E-score |
| --- | --- |
| TGGAGCCA | -0.184 |
| AATAATTG | 0.0887 |
| TAATCATA | 0.326 |
| AGCTGATA | 0.0998 |
| AACACTTA | 0.154 |
| ATTAGTAA | 0.387 |
| CCCACACG | 0.0465 |
| CAGGAAGA | -0.0593 |
| AAGATTAC | 0.255 |
| TAATAAAA | 0.235 |
| ACCACAGT | 0.181 |
| AATATTGC | 0.235 |
| AGGAGAGC | -0.394 |
| AACTTTTC | 0.0286 |
| CACAGCAG | 0.0514 |
| AAAATTAA | 0.105 |
| ATTATTCC | 0.273 |
| GTGGAAGA | -0.192 |
| GCACCTAA | -0.0501 |
| GAGCGGAC | -0.251 |
| CAGACTAG | -0.237 |
| CTAGTAAA | 0.165 |
| CATAATGG | 0.0936 |
| TAATAGTA | 0.228 |

| Sequence | PBM E-score |
| --- | --- |
| GATTACGC | 0.301 |
| GCCTAACC | -0.12 |
| GTTCAAAA | -0.105 |
| AGTTGAAT | 0.259 |
| AACACTGT | -0.0444 |
| AATTATGT | 0.304 |
| ATCCCGCC | 0.0426 |
| GATTAATC | 0.145 |
| CTATCGAA | 0.0827 |
| CATCCACG | 0.0707 |
| AAATAATG | 0.21 |
| CACCAGTG | -0.0701 |
| AGTAATAG | 0.279 |
| CGAGCTCG | 0.0762 |
| ACTTTTAG | -0.0275 |
| CCTCGCAC | -0.0617 |
| CTAAGTAA | 0.0623 |
| CTACTTCA | -0.0153 |
| TCTAAACA | -0.115 |
| AGTGATTC | -0.0118 |
| AAGAACAA | 0.197 |
| GGATGGCC | -0.296 |
| AAATTATG | 0.24 |
| AACGCTAT | 0.0739 |

| Sequence | PBM E-score |
| --- | --- |
| CGGTGGTC | -0.098 |
| ATATAGAT | 0.207 |
| ACCCTTAG | -0.101 |
| ATTGAATA | 0.277 |
| CAACCGCA | 0.0315 |
| AACCCGAT | 0.258 |
| CGAGTTCA | -0.0225 |
| AGGGAGAC | -0.0805 |
| AGATGATA | 0.212 |
| CGGCTAAG | -0.025 |
| CAGGCAAC | -0.0103 |
| CAGATTCC | -0.0124 |
| CTTACTAA | 0.313 |
| CACCCAGG | -0.237 |
| ATTATCCA | 0.122 |
| TATCAACA | 0.108 |
| AATGAAAC | 0.169 |
| CGTATTTA | 0.308 |
| ATAGTCAC | 0.129 |
| ATTTAGTC | 0.0988 |
| GACTCCAA | -0.226 |
| TCGGCAGA | -0.0269 |
| CTGTGACC | 0.0399 |
| AAACGTAA | 0.234 |

| Sequence | PBM E-score |
| --- | --- |
| ACTATGTC | -0.0438 |
| ACTGCAAC | -0.0484 |
| AGGGTCGA | -0.084 |
| CCCCACCC | 0.153 |
| AACCCGAC | 0.0291 |
| CCATAAAA | 0.0525 |
| AGACAATC | 0.112 |
| TAACGTAA | 0.415 |
| GACGTACC | -0.0136 |
| AGTTTCGC | 0.0693 |
| CAGTAATA | 0.254 |
| ATACTCAG | 0.258 |
| CATAGTAC | 0.0648 |
| GGGACATA | 0.0818 |
| GACCAGTC | -0.195 |
| CTTTGTAA | 0.115 |
| CATACGTA | 0.242 |
| ATAACGTC | 0.0919 |
| AAAAGGGA | -0.1 |
| ATTGGGTG | 0.282 |
| ATCGTGTC | 0.0401 |
| ACATCATA | 0.258 |
| ATTATCTC | 0.306 |
| CATCGATA | 0.258 |
